Laboratory results reported in the supplement of paper PMC10849652.
The full data set covers some 8,800 targets. This sample favours those with a hit. About 0.5% of all pairs of compound and target were hits. Unmarked numbers belong to inactive results.

Experiments:
Assay in all cases: log2 fold change, soluble protein after heating vs DMSO (PISA); higher = thermal stabilisation; K562 lysate, 10 uM; active = over 0.2 and 3.5 SD of the protein, either way, in both replicates (recomputed)
lapatinib = compound: CS(=O)(=O)CCNCc1ccc(-c2ccc3ncnc(Nc4ccc(OCc5cccc(F)c5)c(Cl)c4)c3c2)o1 [lapatinib]
How it was run: (§1)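 Pellets of K562 cells were dounce-homogenised in PBS pH 7.4 with 1 mM MgCl2, and the crude extract was held at 1 mg/mL protein for a 30 min treatment with 10 μM compound. Aliquots were heated for 3 min over 48°C-58°C and pooled before NP-40 was added to 0.5% at 4°C. The supernatant from 21,000xg for 90 min was quantified by TMTpro 16plex LC-MS/MS with channel sums equalised. Values are reported from duplicates as log-two fold change in thermal stability relative to solvent controls.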

pictilisib = compound: CS(=O)(=O)N1CCN(Cc2cc3nc(-c4cccc5[nH]ncc45)nc(N4CCOCC4)c3s2)CC1 [pictilisib]
How it was run: as §1

crizotinib = compound: C[C@@H](Oc1cc(-c2cnn(C3CCNCC3)c2)cnc1N)c1c(Cl)ccc(F)c1Cl [crizotinib]
How it was run: as §1

[1] = compound: C[C@H](C1=CC=C(C=C1)C(=O)NC2=C3C=CNC3=NC=C2)N
How it was run: as §1

duvelisib = compound: C[C@H](Nc1ncnc2nc[nH]c12)c1cc2cccc(Cl)c2c(=O)n1-c1ccccc1 [duvelisib]
How it was run: as §1

gandotinib = compound: Cc1cc(Nc2cc(CN3CCOCC3)c3nc(C)c(Cc4ccc(Cl)cc4F)n3n2)n[nH]1 [gandotinib]
How it was run: as §1

tozasertib = compound: Cc1cc(Nc2cc(N3CCN(C)CC3)nc(Sc3ccc(NC(=O)C4CC4)cc3)n2)n[nH]1 [tozasertib]
How it was run: as §1

doramapimod = compound: Cc1ccc(-n2nc(C(C)(C)C)cc2NC(=O)Nc2ccc(OCCN3CCOCC3)c3ccccc23)cc1 [doramapimod]
How it was run: as §1

bafetinib = compound: Cc1ccc(NC(=O)c2ccc(CN3CC[C@H](N(C)C)C3)c(C(F)(F)F)c2)cc1Nc1nccc(-c2cncnc2)n1 [bafetinib]
How it was run: as §1

[2] = compound: Cc1cccc(CC(=O)N2CCc3c2ccc(-c2cn(C)c4ncnc(N)c24)c3F)n1
How it was run: as §1

Chain of UniProt P20585 (P20585 whole entry, looked up): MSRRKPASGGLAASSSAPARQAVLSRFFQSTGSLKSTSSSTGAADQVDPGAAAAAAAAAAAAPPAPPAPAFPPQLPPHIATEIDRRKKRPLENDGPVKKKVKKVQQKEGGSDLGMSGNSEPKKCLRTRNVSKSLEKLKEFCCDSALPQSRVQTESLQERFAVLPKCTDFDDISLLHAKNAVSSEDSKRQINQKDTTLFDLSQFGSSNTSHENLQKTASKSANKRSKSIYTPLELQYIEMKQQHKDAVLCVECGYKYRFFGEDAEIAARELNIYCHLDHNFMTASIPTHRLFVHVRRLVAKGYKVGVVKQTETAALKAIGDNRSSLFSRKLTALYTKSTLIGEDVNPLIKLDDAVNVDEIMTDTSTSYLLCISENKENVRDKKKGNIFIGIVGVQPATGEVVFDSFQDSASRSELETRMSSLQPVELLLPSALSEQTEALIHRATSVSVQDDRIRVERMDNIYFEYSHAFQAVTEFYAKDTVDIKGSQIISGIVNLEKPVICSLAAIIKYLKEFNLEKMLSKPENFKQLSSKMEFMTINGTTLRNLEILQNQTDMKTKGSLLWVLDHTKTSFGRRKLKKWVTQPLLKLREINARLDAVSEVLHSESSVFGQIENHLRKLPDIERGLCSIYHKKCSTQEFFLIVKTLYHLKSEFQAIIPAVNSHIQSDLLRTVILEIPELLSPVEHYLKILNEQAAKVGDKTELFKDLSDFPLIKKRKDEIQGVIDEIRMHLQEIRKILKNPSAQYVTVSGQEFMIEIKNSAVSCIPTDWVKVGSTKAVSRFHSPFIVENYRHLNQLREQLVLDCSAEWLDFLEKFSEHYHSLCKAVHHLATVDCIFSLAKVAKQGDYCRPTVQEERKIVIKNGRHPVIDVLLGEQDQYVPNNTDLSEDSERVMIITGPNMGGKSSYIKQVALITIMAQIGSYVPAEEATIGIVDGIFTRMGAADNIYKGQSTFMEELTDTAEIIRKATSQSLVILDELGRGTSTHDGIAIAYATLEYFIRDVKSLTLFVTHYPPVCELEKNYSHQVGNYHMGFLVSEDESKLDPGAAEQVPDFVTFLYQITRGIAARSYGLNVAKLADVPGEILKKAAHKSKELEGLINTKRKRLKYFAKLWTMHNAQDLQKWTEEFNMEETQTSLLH
Chain of UniProt P00156 (P00156 whole entry, looked up): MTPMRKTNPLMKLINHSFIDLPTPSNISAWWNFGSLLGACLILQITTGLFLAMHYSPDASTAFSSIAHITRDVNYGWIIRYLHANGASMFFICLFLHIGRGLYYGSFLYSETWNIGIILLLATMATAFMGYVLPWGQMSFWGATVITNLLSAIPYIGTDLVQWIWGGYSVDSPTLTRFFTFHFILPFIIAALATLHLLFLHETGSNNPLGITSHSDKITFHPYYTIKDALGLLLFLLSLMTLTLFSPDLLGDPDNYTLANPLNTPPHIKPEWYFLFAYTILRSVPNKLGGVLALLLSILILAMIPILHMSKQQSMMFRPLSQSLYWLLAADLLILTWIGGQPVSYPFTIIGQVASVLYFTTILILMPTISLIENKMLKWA
Chain of UniProt P40261 (P40261 whole entry, looked up): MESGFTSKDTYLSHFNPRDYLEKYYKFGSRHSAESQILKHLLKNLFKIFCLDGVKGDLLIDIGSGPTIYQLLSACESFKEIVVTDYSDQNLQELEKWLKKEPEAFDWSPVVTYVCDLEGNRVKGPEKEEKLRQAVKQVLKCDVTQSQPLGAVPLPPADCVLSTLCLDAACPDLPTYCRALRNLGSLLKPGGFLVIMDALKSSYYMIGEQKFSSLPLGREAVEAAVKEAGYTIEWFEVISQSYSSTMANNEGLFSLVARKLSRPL
Chain of UniProt Q15003 (Q15003 whole entry, looked up): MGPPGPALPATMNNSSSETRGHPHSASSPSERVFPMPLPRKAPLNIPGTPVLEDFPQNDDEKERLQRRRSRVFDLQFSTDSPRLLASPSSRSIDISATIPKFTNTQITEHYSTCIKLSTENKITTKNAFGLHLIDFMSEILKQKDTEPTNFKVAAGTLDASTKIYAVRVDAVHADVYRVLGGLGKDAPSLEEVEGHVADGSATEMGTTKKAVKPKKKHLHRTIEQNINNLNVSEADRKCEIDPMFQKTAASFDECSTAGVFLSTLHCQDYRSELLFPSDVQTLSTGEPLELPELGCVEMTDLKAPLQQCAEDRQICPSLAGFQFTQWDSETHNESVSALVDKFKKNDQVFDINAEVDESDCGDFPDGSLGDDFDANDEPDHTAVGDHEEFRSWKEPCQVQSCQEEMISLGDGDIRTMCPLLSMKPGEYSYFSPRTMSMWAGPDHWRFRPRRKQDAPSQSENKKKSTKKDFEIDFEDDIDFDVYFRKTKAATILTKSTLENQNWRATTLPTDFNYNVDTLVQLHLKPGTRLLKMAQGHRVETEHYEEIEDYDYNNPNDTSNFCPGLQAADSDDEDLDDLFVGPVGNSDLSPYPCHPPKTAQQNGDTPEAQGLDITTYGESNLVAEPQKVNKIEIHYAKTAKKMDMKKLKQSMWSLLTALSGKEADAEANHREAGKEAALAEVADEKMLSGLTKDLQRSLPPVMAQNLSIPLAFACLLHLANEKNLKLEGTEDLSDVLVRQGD
Chain of UniProt Q9NZJ9 (Q9NZJ9 whole entry, looked up): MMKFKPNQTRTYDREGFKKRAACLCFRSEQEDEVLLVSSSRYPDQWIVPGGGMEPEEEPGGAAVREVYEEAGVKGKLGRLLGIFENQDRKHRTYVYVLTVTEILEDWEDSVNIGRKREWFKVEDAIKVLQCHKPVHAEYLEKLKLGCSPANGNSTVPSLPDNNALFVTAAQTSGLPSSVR
Chain of UniProt P43246 (P43246 whole entry, looked up): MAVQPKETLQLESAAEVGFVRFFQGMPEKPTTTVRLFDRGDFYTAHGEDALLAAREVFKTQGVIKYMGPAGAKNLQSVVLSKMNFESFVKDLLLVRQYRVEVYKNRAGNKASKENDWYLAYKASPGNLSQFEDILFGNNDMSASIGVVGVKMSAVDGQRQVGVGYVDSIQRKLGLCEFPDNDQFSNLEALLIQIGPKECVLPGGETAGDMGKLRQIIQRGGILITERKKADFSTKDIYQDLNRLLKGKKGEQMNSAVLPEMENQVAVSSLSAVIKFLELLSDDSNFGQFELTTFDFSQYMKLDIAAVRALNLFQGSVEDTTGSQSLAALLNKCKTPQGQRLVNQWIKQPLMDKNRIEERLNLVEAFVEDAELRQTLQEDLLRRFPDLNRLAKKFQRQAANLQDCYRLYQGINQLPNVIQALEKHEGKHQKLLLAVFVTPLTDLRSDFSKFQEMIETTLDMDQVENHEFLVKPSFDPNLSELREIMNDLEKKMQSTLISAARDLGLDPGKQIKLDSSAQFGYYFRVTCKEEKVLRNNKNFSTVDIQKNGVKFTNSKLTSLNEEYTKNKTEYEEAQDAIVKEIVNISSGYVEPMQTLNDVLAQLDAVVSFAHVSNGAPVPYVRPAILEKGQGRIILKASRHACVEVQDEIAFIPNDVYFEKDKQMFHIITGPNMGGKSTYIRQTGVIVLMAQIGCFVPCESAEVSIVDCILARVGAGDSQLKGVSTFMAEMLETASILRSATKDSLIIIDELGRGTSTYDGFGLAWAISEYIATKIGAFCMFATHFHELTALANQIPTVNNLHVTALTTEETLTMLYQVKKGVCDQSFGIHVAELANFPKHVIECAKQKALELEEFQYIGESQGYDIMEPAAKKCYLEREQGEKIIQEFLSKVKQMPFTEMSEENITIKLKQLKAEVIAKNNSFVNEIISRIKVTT
Chain of UniProt P15559 (P15559 whole entry, looked up): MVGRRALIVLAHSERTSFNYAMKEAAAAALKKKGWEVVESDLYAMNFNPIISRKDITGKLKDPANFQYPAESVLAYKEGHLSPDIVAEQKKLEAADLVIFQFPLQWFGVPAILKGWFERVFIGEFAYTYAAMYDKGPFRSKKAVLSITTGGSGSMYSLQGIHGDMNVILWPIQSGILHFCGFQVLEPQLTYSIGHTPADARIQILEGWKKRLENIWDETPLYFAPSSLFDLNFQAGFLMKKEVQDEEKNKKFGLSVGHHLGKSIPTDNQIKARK
Chain of UniProt Q15102 (Q15102 whole entry, looked up): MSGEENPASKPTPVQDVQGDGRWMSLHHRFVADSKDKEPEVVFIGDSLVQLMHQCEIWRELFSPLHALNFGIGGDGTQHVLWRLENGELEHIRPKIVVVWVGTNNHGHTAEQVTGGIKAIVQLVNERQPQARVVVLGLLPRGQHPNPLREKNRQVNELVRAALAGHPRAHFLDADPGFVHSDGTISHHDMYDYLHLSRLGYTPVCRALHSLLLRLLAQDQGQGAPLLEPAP
Chain of UniProt Q9Y6C9 (Q9Y6C9 whole entry, looked up): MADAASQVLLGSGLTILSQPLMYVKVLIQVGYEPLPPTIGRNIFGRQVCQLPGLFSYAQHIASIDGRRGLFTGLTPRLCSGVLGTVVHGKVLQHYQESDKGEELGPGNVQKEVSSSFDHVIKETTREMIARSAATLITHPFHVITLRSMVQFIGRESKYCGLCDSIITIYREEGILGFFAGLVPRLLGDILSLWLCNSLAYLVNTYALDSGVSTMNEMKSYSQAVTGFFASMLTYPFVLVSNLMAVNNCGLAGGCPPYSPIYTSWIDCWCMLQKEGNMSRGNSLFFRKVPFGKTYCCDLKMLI
Chain of UniProt Q99417 (Q99417 whole entry, looked up): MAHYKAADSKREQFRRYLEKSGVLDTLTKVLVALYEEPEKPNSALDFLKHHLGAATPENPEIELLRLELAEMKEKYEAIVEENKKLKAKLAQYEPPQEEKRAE
Chain of UniProt Q9UDX5 (Q9UDX5 whole entry, looked up): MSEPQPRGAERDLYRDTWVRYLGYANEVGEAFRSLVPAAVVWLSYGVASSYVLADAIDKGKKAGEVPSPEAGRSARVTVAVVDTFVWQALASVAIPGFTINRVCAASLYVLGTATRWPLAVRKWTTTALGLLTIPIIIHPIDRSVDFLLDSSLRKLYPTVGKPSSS

Row | Target | log2 fold change (lapatinib) | log2 fold change (pictilisib) | log2 fold change (crizotinib) | log2 fold change [1] | log2 fold change (duvelisib) | log2 fold change (gandotinib) | log2 fold change (tozasertib) | log2 fold change (doramapimod) | log2 fold change (bafetinib) | log2 fold change [2]
1 | MYO1C (UniProt O00159) | -0.078 | 0.007 | -0.09 | 0.027 | 0.075 | -0.036 | 0.014 | 0.065 | 0.068 | -0.023
2 | NFATC2IP (UniProt Q8NCF5) | 0.002 | -0.091 | 0.027 | 0.059 | -0.067 | 0.039 | -0.035 | 0.001 | -0.169 | -0.018
3 | MRPL58 (UniProt Q14197) | 0.035 | -0.034 | -0.063 | 0.365 (active) | -0.034 | -0.009 | 0.045 | -0.026 | -0.03 | -0.119
4 | MYCBP (UniProt Q99417) | 0.01 | -0.052 | 0.003 | -0.498 (active) | 0.02 | 0.105 | 0.028 | 0.008 | -0.018 | 0.182
5 | MSH2 (UniProt P43246) | -0.005 | -0.003 | -0.04 | 0.028 | -0.001 | -0.068 | 0.002 | 0.013 | -0.026 | 0.002
6 | MYO1D (UniProt O94832) | 0.014 | -0.051 | -0.035 | 0.016 | -0.028 | -0.072 | 0.01 | 0.011 | -0.041 | -0.005
7 | NQO1 (UniProt P15559) | -0.055 | -0.048 | -0.04 | -0.074 | 0.012 | 0.009 | 0.022 | -0.333 (active) | -0.023 | 0.262 (active)
8 | MTHFD1, A0A384N5Y3 | -0.008 | -0.003 | -0.064 | 0.04 | 0.015 | -0.087 | 0.028 | 0.043 | -0.041 | -0.025
9 | NBEAL2 (UniProt Q6ZNJ1) | -0.065 | -0.016 | -0.069 | -0.006 | 0.04 | -0.157 | 0.02 | 0.008 | -0.056 | 0.072
10 | NCAPD2 (UniProt Q15021) | -0.033 | 0.001 | -0.049 | -0.003 | 0.014 | -0.115 | -0.006 | 0.011 | -0.036 | 0.029
11 | PAFAH1B3 (UniProt Q15102) | -0.034 | -0.024 | -0.01 | -0.016 | -0.024 | -0.001 | 0.054 | 0 | 0.048 | -0.001
12 | NT5DC2 isoform 2 (UniProt Q9H857) | -0.036 | -0.019 | 0.004 | -0.018 | -0.01 | 0.021 | -0.019 | -0.029 | -0.027 | -0.027
13 | MSH3 (UniProt P20585) | -0.021 | -0.005 | -0.004 | -0.018 | -0.001 | -0.019 | 0.021 | 0.019 | -0.003 | 0.028
14 | NNMT (UniProt P40261) | -0.017 | 0.037 | -0.065 | -0.072 | 0.066 | 0.015 | 0 | 0.013 | -0.066 | -0.001
15 | NUDT4 (UniProt Q9NZJ9) | -0.01 | -0.055 | 0.032 | 0.166 | -0.039 | -0.188 | -0.022 | -0.076 | 0.117 | -0.304 (active)
16 | NCKAP1L (UniProt P55160) | 0 | 0 | -0.061 | -0.002 | 0.02 | 0.025 | 0.018 | -0.011 | -0.324 | 0.017

Row | Target | log2 fold change (lapatinib) | log2 fold change (pictilisib) | log2 fold change (crizotinib) | log2 fold change [1] | log2 fold change (duvelisib) | log2 fold change (gandotinib) | log2 fold change (tozasertib) | log2 fold change (doramapimod) | log2 fold change (bafetinib) | log2 fold change [2]
17 | NCAPD3 (UniProt P42695) | -0.015 | -0.009 | -0.065 | -0.013 | -0.004 | -0.099 | -0.013 | 0.02 | -0.024 | 0.047
18 | NUMBL (UniProt Q9Y6R0) | 0.01 | 0.111 | 0.066 | 0.018 | 0.162 | 0.176 | 0.036 | 0.247 | 0.041 | 0.036
19 | ORC3 isoform 2 (UniProt Q9UBD5) | -0.014 | -0.011 | -0.119 | -0.008 | -0.025 | -0.097 | -0.024 | -0.009 | -0.046 | 0.001
20 | MTCH2 (UniProt Q9Y6C9) | -0.023 | -0.018 | -0.059 | -0.144 | -0.011 | 0.142 | -0.028 | 0.024 | -0.04 | 0.022
21 | NARF (UniProt Q9UHQ1) | -0.027 | 0.01 | 0.032 | 0.001 | 0.029 | 0.008 | 0.02 | 0.012 | -0.008 | -0.04
22 | MT-CYB (UniProt P00156) | -0.054 | -0.025 | -0.126 | -0.856 (active) | 0.094 | 0.568 (active) | -0.074 | -0.05 | 0.05 | 0.385
23 | NF1 (UniProt P21359) | -0.034 | -0.022 | -0.075 | -0.031 | -0.001 | -0.108 | -0.014 | -0.009 | -0.041 | 0.049
24 | MTFP1 (UniProt Q9UDX5) | 0.026 | 0.017 | 0.097 | -0.364 (active) | -0.01 | 0.059 | 0.006 | -0.043 | 0.01 | 0.067
25 | NFATC4 isoform 2 (UniProt Q14934) | 0.039 | 0.003 | -0.132 | -0.187 | -0.006 | 0.04 | 0.084 | 0.026 | -0.305 | 0.192
26 | NCOR1 (UniProt O75376) | 0.046 | -0.028 | 0.018 | 0.031 | -0.022 | -0.03 | -0.009 | -0.034 | -0.028 | 0.006
27 | NDC1 (UniProt Q9BTX1) | -0.087 | -0.012 | -0.027 | -0.333 (active) | -0.044 | 0.185 | -0.01 | -0.001 | -0.066 | 0.296 (active)
28 | MTOR (UniProt P42345) | -0.008 | -0.016 | -0.068 | -0.042 | 0.021 | -0.079 | 0.018 | 0.055 | -0.015 | 0.053
29 | ORC5 (UniProt O43913) | -0.014 | -0.049 | -0.137 | -0.009 | -0.016 | -0.113 | -0.023 | 0.027 | -0.069 | 0.045
30 | OGT (UniProt O15294) | -0.006 | -0.038 | -0.038 | -0.016 | -0.016 | -0.086 | 0.016 | 0.009 | -0.011 | -0.029
31 | NCAPH (UniProt Q15003) | -0.012 | 0.005 | -0.019 | -0.015 | 0.046 | -0.101 | 0 | 0.036 | -0.013 | 0.028
